From PubChem
Rows were chosen to be rich in hits. Some 5.7% of all compounds tested hit in one or more screens of this group.
hcDAF12 agonist – H. contortus DAF-12 activation, primary screen | HEK293 hcDAF-12 lit1-tk-luc reporter, luminescence; 0% DMSO, 100% Δ7-dafachronic acid | activation, % at 6.8 µM | 370,000 tested, 1.4% active | AID 652067;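 active = activation above the mean of all tested compounds plus 3 SD, cut at about 5.5% in these data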;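 also: 100% = response to 3 µM Δ7-dafachronic acid high control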
hgDAF12 agonist – hgDAF-12 agonism, primary luciferase screen. HEK293 GAL4-hgDAF12 UAS-luciferase reporter, agonist luminescence; normalized to butyrate control. activation, % at 6.8 µM. 370,000 tested, 1.8% active. AID 687014;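 active = activation above a cutoff set at the mean of all screened compounds plus 3 SD, cut at about 10% in these data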;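 also: 0% = DMSO wells and 100% = sodium butyrate wells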
ssDAF12 agonist – activators of S. stercoralis DAF-12 nuclear receptor; HEK293 ssDAF-12/GRIP1 lit1-tk-luc reporter, luminescence; % of 3 µM dafachronic acid response; activation, % at 6.8 µM; 370,000 tested, 1% active;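 active = activation above the mean over all tested compounds plus 3 SD, cut at about 0.9% in these data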;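 also: 0% = DMSO-only wells and 100% = 3 µM delta7-dafachronic acid wells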
AHR act – activates the human aryl hydrocarbon receptor | P35869 | AHR-responsive luciferase reporter cells, luminescence | activation, % at 5 µM | 320,000 tested, 2.5% active; in the data active = activation above about 47%;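 also: 0% = vehicle wells and 100% = reference agonist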
Target sequence (P35869 whole entry, looked up): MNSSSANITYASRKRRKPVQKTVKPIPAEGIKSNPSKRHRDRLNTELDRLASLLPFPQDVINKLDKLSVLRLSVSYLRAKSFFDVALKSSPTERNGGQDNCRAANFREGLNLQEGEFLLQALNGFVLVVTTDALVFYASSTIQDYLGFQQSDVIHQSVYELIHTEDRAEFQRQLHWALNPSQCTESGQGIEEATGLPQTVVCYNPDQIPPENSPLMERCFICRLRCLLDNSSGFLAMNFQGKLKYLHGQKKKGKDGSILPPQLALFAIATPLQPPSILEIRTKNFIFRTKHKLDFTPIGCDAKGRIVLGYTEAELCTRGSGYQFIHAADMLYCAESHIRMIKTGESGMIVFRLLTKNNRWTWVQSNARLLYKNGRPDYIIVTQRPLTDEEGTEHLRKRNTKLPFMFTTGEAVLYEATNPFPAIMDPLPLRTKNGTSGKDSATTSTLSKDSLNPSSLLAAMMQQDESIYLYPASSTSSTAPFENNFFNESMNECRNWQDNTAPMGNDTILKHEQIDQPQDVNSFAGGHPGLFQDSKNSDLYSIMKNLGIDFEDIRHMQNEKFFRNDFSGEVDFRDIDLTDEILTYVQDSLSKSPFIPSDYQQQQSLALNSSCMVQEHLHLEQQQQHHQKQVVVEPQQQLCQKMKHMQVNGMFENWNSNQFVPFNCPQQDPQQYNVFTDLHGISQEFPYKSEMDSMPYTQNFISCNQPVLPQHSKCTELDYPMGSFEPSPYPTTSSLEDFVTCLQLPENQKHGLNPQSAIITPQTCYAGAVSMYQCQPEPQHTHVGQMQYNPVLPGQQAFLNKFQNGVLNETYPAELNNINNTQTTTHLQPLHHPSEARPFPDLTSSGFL
DAX1 inh-1 – inhibits human nuclear receptor DAX1 | AID 504766 | HEK293 Gal4-DAX1 luciferase reporter, luminescence | 340,000 tested, 0.99% active | inhibition, % at 6.75 µM;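 active = inhibition above the mean over all tested compounds plus 3 SD, cut at about 4.2% in these data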;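 also: 0% = DAX1-transfected cells with DMSO and 100% = empty-vector control cells with DMSO; inhibition shows as a rise in luminescence from relieved DAX1 repression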
DAX1 inh-2 – blocks DAX1 repression of SF-1 activated StAR promoter; HEK293T StAR-luciferase reporter, SF-1/DAX-1 repression relief; inhibition, % at 6.8 µM; 370,000 tested, 1.1% active;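 active = inhibition above the mean over all tested compounds plus 3 SD, cut at about 3.6% in these data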;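 also: 0% = DAX-1 cells with DMSO and 100% = cells lacking DAX-1 with DMSO; higher inhibition means more luminescence from relief of DAX-1 repression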
The depositor's hits bear a star; x = not tested or not shown.

SMILES	hcDAF12 agonist	hgDAF12 agonist	ssDAF12 agonist	AHR act	DAX1 inh-1	DAX1 inh-2
Cc1cccn2c(=O)c3cc(C(=O)NC4CCCC4)c(=N)n(C4CCCC4)c3nc12	-2	3	-1	54*	-1	1
CC(=O)Nc1ccc(C=NNc2ccc([N+](=O)[O-])cn2)cc1	1	6	-1	x	2	1
CCCc1nc2ccc(C)cn2c1Cc1ccsc1	5.6*	5	0	x	x	2
O=C(O)Cc1sc(Nc2ccccc2)nc1-c1ccc(Cl)cc1	2	11*	1	16	2	1
CSc1nc2ccc(NC(=O)c3ccc(Cl)s3)cc2s1	0	2	-1	10	1	4.1*
CCCN(CC(=O)Nc1ccccc1C)C(=O)c1ccc(C)c(S(=O)(=O)N2CCCCC2)c1	-2	-3	-1	2	-1	0
CC(C)CN(C(=O)COC(=O)c1ccccn1)c1c(N)n(Cc2ccccc2)c(=O)[nH]c1=O	0	0	0	-1	0	0
Cc1ccc(-n2cnc(N)c2C(=O)c2cccc([N+](=O)[O-])c2)cc1	-2	1	-1	-1	3	0
COc1ccc([C@H]2C[C@@H](O)[C@H](n3cc(-c4ccc(F)cc4)nn3)CN2CC2CCCCC2)cc1	-1	-1	0	x	1	0
c1ccc(-c2ncc(-c3ccn[nH]3)s2)cc1	5	22*	2.0*	-3	0	5.4*
O=C(NCC(c1ccco1)N1CCCC1)c1ccccc1Sc1ccc(C(F)(F)F)cc1[N+](=O)[O-] (stereo not drawn)	2	2	1.1*	15	0	0
CCOc1ccc(C(=O)NCC(=O)Nc2cc(C)ccn2)cc1OCC	2	4	-1	0	3	1
COc1ccccc1NCC(=O)N/N=C(\C)c1ccc(Br)s1	-1	-4	-1	37	-2	0
O=C(CSc1nnc(-c2ccncc2)o1)Nc1cccc(F)c1	-1	4	-1	8	1	1
S=c1[nH]nc(-c2cc(-c3ccccn3)nc3ccccc23)o1	2	1	-1	73*	-2	0
CC(=O)Nc1sc(N/N=C/c2ccccc2)nc1-c1ccc(C)cc1	2	4	-1	10	5.0*	1
CCOC(=O)CSC1=NC(=O)/C(=C\c2ccc(Cl)cc2)S1	2	8	1.3*	7	-1	1
Cc1ccc(Nc2ccccc2)cc1	0	1	-1	1	0	1
Cc1ccc(NC(=O)N2CCCC2)cc1Cl	-1	0	0	-1	0	1
CCCCCCCCN1C(=O)[C@@H](CC(=O)N2CCCCC2)C[C@@]2(C(=O)OC)C1=C[C@H](COCc1ccccc1)O[C@@H]2C	5.8*	1	-1	x	x	0
CS/C(N)=N/S(=O)(=O)c1ccc(NC(C)=O)cc1	-2	-1	-1	-1	-1	-1
C/C(=N\Nc1ccc(F)cc1F)c1ccc(F)cc1	x	x	x	60*	x	x
O=c1[nH]c(=O)n([C@H]2C[C@H](O)[C@@H](CO)O2)cc1F	-2	-8	-1	-2	-3	-5
O=C(COc1ccccc1)Nc1nc(-c2ccncc2)cs1	-2	-1	-1	6	0	-1
O=C(/C=C/c1cccs1)Nc1nc(-c2ccccc2)cs1	-2	5	0	-6	-1	0
SMILES	hcDAF12 agonist	hgDAF12 agonist	ssDAF12 agonist	AHR act	DAX1 inh-1	DAX1 inh-2
O=C(NCCCn1ccnc1)Nc1ccc(Cl)c(Cl)c1	5.8*	0	-1	30	0	1
COC(=O)C(Cc1c[nH]c2ccccc12)NC(=O)C(=O)c1c[nH]c2ccccc12 (stereo not drawn)	5.9*	3	0	7	0	0
CC(=O)Nc1cccc(NC(=O)CSc2nc(=O)n(CCCN3CCOCC3)c3c2CCC3)c1	0	1	0	-1	0	0
CC(=O)Nc1ccc(S(=O)(=O)Nc2cccc(-c3nc4cc(C)ccc4o3)c2)cc1	-1	-1	-1	-1	0	0
COc1ccc(NC(=O)C2c3ccccc3OCC(=O)N2Cc2ccc3c(c2)OCO3)cc1 (stereo not drawn)	1	2	-1	x	x	2
O=C1CCc2cccc(O)c2N1	0	0	-1	x	4.9*	-1
CC(=O)Nc1ccc(NC(=O)C(C)N(C)CC(=O)Nc2ccccc2Br)cc1 (stereo not drawn)	1	-2	-1	x	0	0
CCn1c(C)nc2cc(-c3nc4n(n3)Cc3ccccc3-4)ccc21	x	x	x	-7	-7	x
N#C/C(=C\c1cccs1)C(=O)Nc1ccccn1	3	7	1	-1	6.9*	3
O=c1ccnc(Nc2ccc([N+](=O)[O-])cc2)[nH]1	-2	0	-1	2	0	0
CCCn1c(-c2ccc(OC)cc2)nc2ccccc21	0	1	-1	25	0	0
C=CCNC(=O)c1ccccc1NS(=O)(=O)c1ccccc1	-1	-1	-1	4	-1	0
Cc1cc2nc(CSc3ccc(Cl)cc3)cc(=O)n2[nH]1	-2	-3	-1	0	11*	-1
COc1cccc(CN(C)S(=O)(=O)c2c(C)noc2C)c1OC	-1	-1	-1	x	1	1
O=C(CC(NC(=O)c1ccccc1Cl)c1ccccc1)Nc1ccc2c(c1)OCO2 (stereo not drawn)	0	1	-1	60*	3	0
Clc1ccc(-n2nnnc2CN2CCOCC2)cc1	0	-1	-1	-1	6.0*	-1
COc1ccccc1/C=C/C(=O)NC(=S)NC(C)C	1	-4	-2	68*	0	0
CCOc1ccc(NC(=S)Nc2cccc3ccccc23)cc1	5	3	0	66*	1	1
Cc1ccc2nc(NC(=O)c3ccco3)sc2c1	3	-2	-2	-9	-4	1
COc1cc(/C=C2\SC(N)=NC2=O)cc(Cl)c1O	0	3	0	1	4.4*	0
CCOC(=O)N1CCN(C(=O)c2ccc3oc(CCc4ccccc4)nc3c2)CC1	-3	5	-2	x	0	-1
O=C(NC1CCCCCCC1)c1ccc2c(c1)OCO2	5	10	1.1*	69*	1	3
CCN(CC(=O)Nc1ccccc1C(F)(F)F)C(=O)CCOc1ccc(C)cc1	-2	-1	-1	1	-1	-1
CC(=O)NC(CC(=O)OCC(=O)c1cc(C)ccc1C)c1ccccc1 (stereo not drawn)	0	-1	-1	2	0	4.3*
